CYP2C9 act: human CYP2C9 activators, primary screen, biochemical, luminescence. Cytochrome P450 2C9 (Homo sapiens), P11712. recombinant CYP2C9, luciferin-H conversion; active compounds read high; factor 1 = untreated enzyme, 0 = blocked. activation factor at 5 µM. 1.4% of 96,000 active. AID 1024, 2008;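 active means activation factor of 2 or more for CYP2C9 at a 5 µM dose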;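 further: 0 = sulfaphenazole-blocked wells and 1 = vehicle-only wells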
CYP2C19 inhib: blockers of cytochrome P450 2C19 activity – biochemical, luminescence, ADME assay, primary screen; P33261; CYP2C19 Supersomes, luciferin-H EGE luminescence, 30 min; inhibition, % at 5 µM; 21% of 96,000 active; AID 778, 2007;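 active means CYP2C19 inhibition above a set limit at 5 µM in the primary screen, cut at about 50% in these data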;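 further: plate controls were negative control wells for no effect and 2.5 mM tranylcypromine positive control for full effect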
Target sequence (P33261 whole entry, looked up): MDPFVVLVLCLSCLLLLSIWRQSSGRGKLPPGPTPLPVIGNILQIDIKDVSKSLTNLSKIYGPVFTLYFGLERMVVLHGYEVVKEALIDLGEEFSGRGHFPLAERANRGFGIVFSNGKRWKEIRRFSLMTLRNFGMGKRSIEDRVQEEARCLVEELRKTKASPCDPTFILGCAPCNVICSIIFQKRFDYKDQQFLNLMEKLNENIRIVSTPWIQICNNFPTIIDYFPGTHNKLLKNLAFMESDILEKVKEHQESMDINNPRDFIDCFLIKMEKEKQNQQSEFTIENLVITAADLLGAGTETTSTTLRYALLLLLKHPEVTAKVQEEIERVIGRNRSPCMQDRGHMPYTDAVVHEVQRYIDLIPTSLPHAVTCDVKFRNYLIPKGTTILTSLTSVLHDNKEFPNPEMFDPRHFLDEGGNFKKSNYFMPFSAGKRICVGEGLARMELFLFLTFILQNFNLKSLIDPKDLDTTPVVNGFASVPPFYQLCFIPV
CYP2C9 inhib: blockers of cytochrome P450 2C9 activity – biochemical, luminescence, ADME assay, primary screen | P11712 | CYP2C9 Supersomes, luciferin-H conversion | inhibition, % at 5 µM | 20% of 96,000 active | AID 777, 2007;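 active means blocking of liver enzyme CYP2C9 beyond about 50% at 5 µM, limit read from the data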
CYP2C19 act: human CYP2C19 activators, primary screen, biochemical, luminescence. activation factor at 5 µM. recombinant CYP2C19, luciferin-H EGE luminescence; active compounds read high; 0 = fully inhibited enzyme, 1 = untreated enzyme. 96,000 tested, under 10 active;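 active means activation factor of at least 2 at 5 µM in the primary screen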;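 further: 0 = wells with 2.5 mM tranylcypromine and 1 = vehicle-only wells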
Cav32 inh: Cav3.2 calcium influx blockers – cell-based, Fluo-4 calcium fluorescence, FDSS, MLSMR library, primary screen | B-score at 10 µM | Cav3.2-expressing cells; active compounds read low | AID 449739, 2010 | 4% of 100,000 active | Voltage-dependent T-type calcium channel subunit alpha-1H (Homo sapiens), O95180;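 active means single-dose well whose peak fluorescence ratio is a statistical outlier from its plate by either plate-standardised score or position-corrected B-score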
* marks the source's active call; other numbers are inactive results. These entries were drawn from the full list.

O=C(Nc1ncc(Cc2ccccc2)s1)C1COc2ccccc2O1 (stereo not given) was read as CYP2C9 act 1, CYP2C19 inhib 5, CYP2C9 inhib 1, CYP2C19 act 0.9 and Cav32 inh -0.22.
`Cc1nc2c(nnn2Cc2ccccc2)c(=O)n1-c1ccccc1` gave CYP2C9 act 1, CYP2C19 inhib 17, CYP2C9 inhib -3, CYP2C19 act 0.8 and Cav32 inh 0.47.
`Cc1ccc(C)c(SCC(=O)NCc2ccco2)c1` gave CYP2C9 act 1, CYP2C19 inhib 31, CYP2C9 inhib 1, CYP2C19 act 0.7 and Cav32 inh 0.81.
Screening O=C(NCc1ccccn1)c1ccc(N2CCCC2=O)cc1 returned CYP2C9 act 1.1, CYP2C19 inhib -19, CYP2C9 inhib -12, CYP2C19 act 1.2 and Cav32 inh 0.26.
`COC(=O)C1=C(C)NC(C)=C(C(=O)OC)C1c1cc2ccc(C)cc2[nH]c1=O` gave CYP2C9 act 0.8, CYP2C19 inhib 40, CYP2C9 inhib 18, CYP2C19 act 0.6 and Cav32 inh -0.23.
For O=C(N/N=C/c1ccc(Br)cc1)c1ccccc1-n1cccc1 the results were CYP2C9 act 0.5, CYP2C19 inhib 85*, CYP2C9 inhib 54*, CYP2C19 act 0.1 and Cav32 inh -2.6.
`O=C(CSc1ccc(C(F)(F)F)cc1[N+](=O)[O-])Nc1ccccc1` gave CYP2C9 act 1, CYP2C19 inhib 15, CYP2C9 inhib 2, CYP2C19 act 0.9 and Cav32 inh 0.52.
`CCOc1ccc2[nH]c(=O)c(C(c3nnnn3Cc3ccco3)N3CCCC(C)C3)cc2c1` (stereo not given) gave CYP2C9 act 0.2, CYP2C19 inhib 96*, CYP2C9 inhib 79*, CYP2C19 act 0 and Cav32 inh -5.9*.
For O=C(O)c1ccc2cccc(Cl)c2c1O the results were CYP2C9 act 1, CYP2C19 inhib -11, CYP2C9 inhib -5 and CYP2C19 act 1.1.
`Cc1ccc(S(=O)(=O)N2CCC(=O)N(C(COCc3ccc(Cl)cc3)Cc3ccccc3)CC2)cc1` (stereo not given) gave Cav32 inh 0.87.
O=C(Nc1ccc(F)cc1)C1CCC(N2C(=O)c3ccccc3C2=O)CC1 (stereo not given) was read as CYP2C9 act 0.5, CYP2C19 inhib 78*, CYP2C9 inhib 51*, CYP2C19 act 0.2 and Cav32 inh -0.032.
`COC(=O)c1ccc2c(c1)C(C)(C)C(/C=C/c1ccccc1O)=[N+]2C` gave CYP2C9 act 0.4, CYP2C19 inhib 42, CYP2C9 inhib 59*, CYP2C19 act 0.6 and Cav32 inh -3.7*.
Screening COc1cc(C)c(Cl)cc1S(=O)(=O)n1cnc(C)c1 returned CYP2C9 act 2*, CYP2C19 inhib 97*, CYP2C9 inhib -105, CYP2C19 act 0 and Cav32 inh -0.68.
For Cc1ccccc1NC(=O)c1c(F)c(F)c(F)c(F)c1F the results were CYP2C9 act 1, CYP2C19 inhib 2, CYP2C9 inhib -4, CYP2C19 act 1 and Cav32 inh 0.69.
Screening CCC(C)(C)NC(=O)C(c1cccn1C)N(C(=O)Cn1nnc2ccccc21)c1ccccc1OC (stereo not given) returned CYP2C9 act 0.9, CYP2C19 inhib -2, CYP2C9 inhib 6, CYP2C19 act 1 and Cav32 inh 0.21.
For Cc1cnn(-c2ccc3nnc(-c4ccc(Br)cc4)n3n2)c1 the results were CYP2C9 act 0.9, CYP2C19 inhib 0, CYP2C9 inhib 14, CYP2C19 act 1 and Cav32 inh -0.51.
Screening Cc1ccc(N(CC(=O)NCc2cccnc2)S(C)(=O)=O)cc1C returned CYP2C9 act 0.7, CYP2C19 inhib 84*, CYP2C9 inhib 26, CYP2C19 act 0.2 and Cav32 inh 0.037.
For CCOc1ccccc1Nc1nc(N)nc(CN(C)C2CCCCC2)n1 the results were CYP2C9 act 1, CYP2C19 inhib 28, CYP2C9 inhib 5, CYP2C19 act 0.7 and Cav32 inh 0.092.
CCCCn1c(SCC(=O)Nc2ccc3c(c2)OCO3)nc2c1c(=O)n(C)c(=O)n2C was read as CYP2C9 act 0.9, CYP2C19 inhib 8, CYP2C9 inhib 15, CYP2C19 act 0.9 and Cav32 inh -0.028.
